Test results from PubChem BioAssay (Tox21).
Activity calls are given as the source filed them. A call without a number means that no potency is given here. Calls come from the whole dose curve.

Molecular target: Muscarinic acetylcholine receptor M1 (Homo sapiens) (UniProt P11229)
Assay: Cholinergic receptor muscarinic 1 (CHRM1) small molecule agonists, cell-based qHTS assay (AID 1963589); note: nearly all actives have a fitted effect of over 35% in size
Conditions: CHRM1-CHO cells, agonist mode, calcium flux fluorescence; series mostly up to 76.8 µM
From the text: National Center for Advancing Translational Sciences [NCATS]
Division of Preclinical Innovation [DPI]
U.S. Environmental Protection Agency [EPA]
National Institutes of Environmental Health Sciences [NIEHS]
National Toxicology Program [NTP]
U.S. Food and Drug Administration [FDA]
The CHRM1 is a muscarinic receptor. This receptor plays a crucial role in learning and memory processes and has long been identified as a promising therapeutic target for the improvement of cognitive decline in Alzheimer's disease (AD). The CHRM1-CHO cell line stably expressing human muscarinic acetylcholine receptor M1 (CHRM1) can be used for screening agonists and antagonists of interactions between CHRM1 and its ligands. The CHRM1-CHO Calcium Flux Assay is a homogeneous fluorescence-based assay for detecting the intracellular calcium level using FDSS kinetic plate reader system.
CHRM1-CHO cells were dispensed at 1000 cells/3uL/well in 1536-well black-clear bottom plates using a Multidrop Dispenser. After the assay plates were incubated at a 37 C/5% CO2 incubator for 18 h, 3 uL of Dye Loading Buffer was transferred to the assay plate by a Flying Reagent Dispenser. The assay plates were incubated at 37 C for 1h. For agonist mode, 23 nL of compounds dissolved in DMSO, positive controls or DMSO only was transferred to the assay plate by a pin tool. […] Each test compound was measured at 15 concentrations in three independent runs.
Potency is the fitted concentration of half-maximal effect.

Sequence of Muscarinic acetylcholine receptor M1 (Homo sapiens) (P11229 whole entry, looked up): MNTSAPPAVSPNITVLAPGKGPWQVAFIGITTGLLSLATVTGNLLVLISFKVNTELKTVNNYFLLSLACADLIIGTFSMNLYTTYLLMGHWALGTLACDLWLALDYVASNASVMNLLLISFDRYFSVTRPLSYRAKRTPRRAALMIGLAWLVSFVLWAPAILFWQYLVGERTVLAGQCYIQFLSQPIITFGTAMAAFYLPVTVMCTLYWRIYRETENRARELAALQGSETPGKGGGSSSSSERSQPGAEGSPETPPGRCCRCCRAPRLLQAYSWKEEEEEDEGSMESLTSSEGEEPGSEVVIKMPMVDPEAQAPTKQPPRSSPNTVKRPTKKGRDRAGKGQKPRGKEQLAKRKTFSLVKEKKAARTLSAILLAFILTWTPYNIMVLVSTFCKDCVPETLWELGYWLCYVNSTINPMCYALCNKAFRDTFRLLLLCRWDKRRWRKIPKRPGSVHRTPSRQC

Compound | Potency
O=CNc1ccccc1 | inactive
C[C@H]1COc2c(C3(N)CC3)c(F)cc3c(=O)c(C(=O)O)cn1c23 | inactive
CNCC[C@H](Oc1cccc2ccccc12)c1cccs1 | inactive
c1cc(C(c2ccc(OCC3CO3)cc2)c2ccc(OCC3CO3)cc2)ccc1OCC1CO1 (stereo not given) | inactive
CCCCOc1ccc(CC(=O)NO)cc1 | inactive
CC1(C)SC(C)(C)SC(C)(C)S1 | inactive
CCC(C)OC(C)CC (stereo not given) | inactive
Nc1c(I)cc(I)c(C(=O)N(CCC(=O)O)c2ccccc2)c1I | inactive
CC(C)(C)C1CCCCC1=O (stereo not given) | inactive
Cc1ccc(NC=O)c(C)c1 | inactive
O=S(=O)(O)c1ccc(Nc2nc(Nc3ccc(/C=C/c4ccc(Nc5nc(Nc6ccc(S(=O)(=O)O)cc6)nc(N(CCO)CCO)n5)cc4S(=O)(=O)O)c(S(=O)(=O)O)c3)nc(N(CCO)CCO)n2)cc1 | inactive
COC(=O)[C@H]1[C@H]2C[C@@H]3c4[nH]c5cc(OC)ccc5c4CCN3C[C@H]2C[C@@H](OC(=O)/C=C/c2ccc(O)c(OC)c2)[C@@H]1OC | inactive
CC(=O)c1ccccc1[N+](=O)[O-] | inactive
CCN(Cc1cccc(S(=O)(=O)O)c1)c1ccc(C(=C2C=CC(=[N+](CC)Cc3cccc(S(=O)(=O)[O-])c3)C=C2)c2ccccc2)cc1 | inactive
Nc1nnc(-c2ccc([N+](=O)[O-])o2)o1 | inactive
O=C(CS)OCCOC(=O)CS | inactive
O=C(Nc1ccc2c(c1)Cc1ccccc1-2)C(F)(F)F | inactive
CC1=CC(=O)/C(=C(/C)O)C(=O)O1 | inactive
CSc1c(Cl)c(Cl)c(Cl)c(Cl)c1Cl | inactive
O=C1OC2(c3ccccc31)c1ccc(O)c(Br)c1Oc1c2ccc(O)c1Br | 24.5 µM (active)

Compound | Potency
CC(C)(C)CC(C)(C)N | inactive
COC(=O)[C@@H](N)Cc1ccc(O)c(O)c1 | inactive
O=C(c1ccccc1)c1ccc(O)cc1 | inactive
CCN(C)C(=O)Oc1cccc([C@H](C)N(C)C)c1 | inactive
CCN1CCC[C@H]1CNC(=O)c1c(OC)ccc(Br)c1OC | inactive
CCc1c(C)cc(N)c(CC)c1N | inactive
O=C1c2ccccc2Cc2ccccc21 | inactive
Nc1ccc(N)c2ccccc12 | inactive
CC[C@H](C)COC(=O)/C=C/c1ccc(N=Cc2ccc(OC)cc2)cc1 | inactive
Cc1cc(O)c(C(C)C)cc1Cl | inactive
CC(C)(C)C(=O)CCc1ccc(Cl)cc1 | inactive
C=CCOC(=O)COCCC(C)C | inactive
C=C(C)C(=O)OCCOCCOCCOCCOC(=O)C(=C)C | inactive
CCN1CCN(C(=O)N[C@@H](C(=O)N[C@@H]2C(=O)N3C(C(=O)O)=C(CSc4nnnn4C)CS[C@H]23)c2ccc(O)cc2)C(=O)C1=O | inactive
Cc1ccc(C#N)cc1 | inactive
CCCCCCC(C)Nc1ccc(Nc2ccccc2)cc1 (stereo not given) | inactive
CC(C)CCCCCCCOC(=O)c1ccc(C(=O)OCCCCCCCC(C)C)c(C(=O)OCCCCCCCC(C)C)c1 | inactive
COC(=O)C1=C(C)NC(C)=C(C(=O)OCC(C)=O)C1c1ccccc1[N+](=O)[O-] (stereo not given) | inactive
Nc1ccc(-c2ccc(F)cc2)cc1 | inactive
CC(=O)Oc1ccc(C2(c3ccc(OC(C)=O)cc3)Oc3ccccc3NC2=O)cc1 | inactive
